# Bioassay records deposited in PubChem BioAssay by National Center for Advancing Translational Sciences (NCATS).
# VACV Venus inh = qHTS for Stage-Specific Inhibitors of Vaccinia Orthopoxvirus: Venus Reporter Primary qHTS. AID 720580, 2013. Potency, µM (doses to about 36.5 µM), without a hit: at the highest dose activity change, negative = inhibition, usual class: inhibitors. 330,000 compounds, 0.46% hits. Vaccinia virus Venus reporter expression, fluorescence; calls by dose curve; tested in A549 cells; also: potency is read from the fitted curve at half-maximal effect; % is scaled to controls: 0 for no effect and ±100 for the full control effect; nearly all actives have a fitted effect of over 30% in size
# Vaccinia mCherry = qHTS for Stage-Specific Inhibitors of Vaccinia Orthopoxvirus: mCherry Reporter Primary qHTS | Vaccinia virus mCherry reporter infection, fluorescence | Potency, µM (series often up to 36.5 µM), without a hit: top-dose activity change, negative = inhibition, usual class: inhibitors | 310,000 compounds, 0.63% hits | AID 720579, 2013; calls by dose curve; tested in A549 cells; also: potency is read from the fitted curve at half-maximal effect; % is scaled to controls: 0 for no effect and ±100 for the full control effect; nearly all actives have a fitted effect of over 35% in size
# Marburg entry inh = qHTS for inhibitors of binding or entry into cells for Marburg Virus | Marburg virus pseudotyped entry inhibition, cell reporter | 300,000 compounds, 1.8% hits | Potency, µM (doses to about 37.8 µM), for inactives: at the highest dose activity change, negative = inhibition, actives largely listed as inhibitors | AID 540276, 2011; calls by dose curve; tested in HEK293 cells; also: potency is read from the fitted curve at half-maximal effect; % is scaled to controls: 0 for no effect and ±100 for the full control effect
# Lassa entry inh = qHTS for Inhibitors of binding or entry into cells for Lassa Virus. Lassa virus pseudotype entry inhibition, cell reporter. Potency, µM (series often up to 37.9 µM), for the others: at the highest dose activity change, negative = inhibition, most hits filed as inhibitors. 300,000 compounds, 1.2% hits. AID 540256, 2011; calls by dose curve; tested in HEK293 cells; also: potency is read from the fitted curve at half-maximal effect; % is scaled to controls: 0 for no effect and ±100 for the full control effect; nearly all actives have a fitted effect of over 50% in size
# CHX counter = Cycloheximide Counterscreen for Small Molecule Inhibitors of Shiga Toxin | cell reporter, cycloheximide protein synthesis inhibition counterscreen | max response, % | 300,000 compounds, 12% hits | AID 2314, 2010; in the data active = max response mostly above about 13%, no sharp cut-off; inactive = mostly below about 14%; also: read at 38.3 µM for the half of the compounds with a filed dose; 0% is about no effect
# Shiga inhibitor = A qHTS for Small Molecule Inhibitors of Shiga Toxin. Vero cells, Shiga toxin protein synthesis inhibition reporter. AID 2315, 2010. 290,000 compounds, 9.2% hits. inhibition, % at 38.7 µM; in the data active = inhibition mostly above about 28%, no sharp cut-off; inactive = mostly below about 43%; also: 0% is about no effect
# * = called active by the depositor; i = inactive; ? = inconclusive; / = no result given; + = active, no number; [ ] = remark or other dose. The full list was thinned out, with hits kept by preference.
SMILES,VACV Venus inh,Vaccinia mCherry,Marburg entry inh,Lassa entry inh,CHX counter,Shiga inhibitor
S=C(Nc1ccc(Cl)c(Cl)c1)NC1CCCCC1,/,/,?,-19%,56*,+
CC(=O)c1cccc(NC(=O)COC(=O)C2=COCCO2)c1,-13%,i,14%[46.1 µM],-4%[46.1 µM],31,11
CCCn1c(NC(=S)Nc2ccccc2)nc2ccccc21,?,?,?,-5%,-1,-13
O=[N+]([O-])c1cc(/C=N/N/C(=N/c2ccccn2)c2ccccn2)ccc1O,?,?,?,-22%,34*,123*
COc1ccccc1CNC(=O)C(=O)NCC(c1ccc2c(c1)OCO2)N1CCOCC1 (stereo not drawn),-4%,-5%,/,21%[46.1 µM],/,/
CCCC(=O)N1CCN(c2ccc(NC(=O)c3ccc([N+](=O)[O-])o3)cc2Cl)CC1,?,10µM*,?,?,-16,-35
CCN(CC)c1ccc(NC(=O)CSc2nc(C3CC3)nc3ccccc23)cc1C,-27%,?,4.5µM*,?,-5,8
O=C(/C=C\Nc1ccccn1)c1ccc(Cl)cc1,-13%,-14%,6.5µM*,?,33*,75*
COc1ccc2c(c1OC)C(=O)OC2Nc1nc(-c2ccc([N+](=O)[O-])cc2)cs1 (stereo not drawn),-1%,-19%,17%[46.1 µM],16%[46.1 µM],16*,56*
Cc1ccc(NC(=O)Nc2ncccc2C)cc1,-5%,-13%,0%,?,63*,106*
O=C(Nc1nc2ccccc2s1)NC1CCCCC1,/,/,/,/,40*,125*
CN1C[C@@H]2C(c3ccc(C(F)(F)F)cc3)C3(c4ccc(C#N)cc4)CC2(C3)[C@H]1c1ccccc1 (stereo partly drawn),-13%,?,/,/,-5,-6
CCCCN(CCCC)CCNC(=O)c1cn(C)c2ccc(S(=O)(=O)N3CCOCC3)cc2c1=O,-6%,-18%,-7%[46.1 µM],-25%[46.1 µM],/,/
COc1ccc(-c2nc(CCNC(=O)c3ccco3)cs2)cc1OC,-4%,13%,?,?,9,16
COc1ccc(NC(=O)/C(C#N)=C\c2ccc(N3CCOCC3)o2)cc1,79%,?,?,?,24*,61
O=C(NCCc1nnc2n1CCN(Cc1ccc(F)c(F)c1)CC2)c1ccoc1,-7%,-9%,/,/,/,/
O=C(Nc1ccc2c(c1)CCC2)c1cnn2c1NC(c1ccco1)CC2C(F)(F)F (stereo not drawn),?,-21%,6%,-3%,52*,90*
Cc1cccc(N2C(=O)CC(SC(=Nc3ccccc3)Nc3ccccc3)C2=O)c1 (stereo not drawn),?,/,-15%,?,0,-8
Cc1nn(-c2ccccc2)c(C)c1/C=N/NC(=O)c1cccs1,?,i,11µM*,3.2µM*,15*,26
O=S(=O)(c1ccc(OC(F)(F)F)cc1)N1CCC(c2nnnn2-c2ccc(F)cc2)CC1,-5%,7%,0%[46.1 µM],21%[46.1 µM],/,/
Cc1nc2cc(NCc3nc4ccccc4n3Cc3ccccc3)ccc2n1C,-9%,?,10µM*,?,27*,44*
CCOc1cc(/C=C2\CN(CC)C/C(=C\c3ccc(O)c(OCC)c3)C2=O)ccc1O,-24%,?,4.5µM*,5µM*,24*,3
O=C(NC1CCCC1)c1cc2c(ccc3ccccc32)o1,-7%,i,?,?,44*,60*
CCCCCOC(=O)c1[nH]c2c(c1C)C(=O)C(C(=O)OC)C(C)C2 (stereo not drawn),-23%,?,18%,-19%,26*,38
O=C(O)c1ccc(CSc2nc3ccccc3[nH]2)cc1,/,/,/,/,1,-6
SMILES,VACV Venus inh,Vaccinia mCherry,Marburg entry inh,Lassa entry inh,CHX counter,Shiga inhibitor
CC(=O)c1c(C)[nH]c(C(=O)Nc2cccc(C)c2C)c1C,10%,74%,-11%[46.1 µM],14%,-1,17
Cc1ccc(C(=O)OCC(=O)c2ccc(Cl)s2)s1,-10%,/,12%,18%,53*,83*
CCNCC(=O)N1c2ccccc2CCc2ccc(NC(=O)OC(C)C)cc21,-23%,-12%,?,-25%[46.1 µM],-1,/
COc1ccc(CCNC(=O)C(=O)NCC(c2ccco2)S(=O)(=O)c2ccc(C)cc2)cc1 (stereo not drawn),-12%,-11%,/,?,/,/
O=C(NC(=S)Nc1cccc(NC(=S)NC(=O)c2ccccc2)c1)c1ccccc1,5%,i,?,-15%[46.1 µM],/,/
CCCCOc1ccc(C(N)=O)cc1,-18%,-14%,/,/,/,/
Cc1csc(NC(=O)CSc2nnc(-c3ccncc3)o2)n1,?,/,-15%,4%,16*,30
O=C(c1ccccc1)c1ccc(OCC(=O)N2CCOCC2)cc1,/,/,/,/,17,46*
C/C(=N\NC(=O)Cn1cnc2ccccc21)c1cccs1,-2%,-12%,-20%[46.1 µM],-12%[46.1 µM],-4,18
O=C(N/N=C/c1ccc(COc2ccc(Br)cc2)o1)c1ccc2c(c1)OCO2,/,/,/,/,15*,26
Cc1ccc2nc(N/N=C\c3ccc([N+](=O)[O-])o3)nc(-c3ccccc3)c2c1,-11%,/,10µM*,?,-3,-3
CCc1ccc(Sc2cc(C(=O)NCCCN3CCC(C)CC3)c3ccccc3n2)cc1,-21%,-15%,/,?,/,/
Cc1cc(SCc2ccc(Cl)c(Cl)c2)nc(=O)[nH]1,/,/,/,/,28*,17
C/C(=N/Nc1ccc([N+](=O)[O-])cc1)c1c[nH]c2ccccc12,/,/,/,/,27*,34*
Cc1ccccc1OCc1ccc(-c2nc(C#N)c(NCc3cccnc3)o2)o1,?,?,-4%[46.1 µM],-16%[46.1 µM],/,/
O=C(NCc1ccc(F)cc1)C1CCC(CNS(=O)(=O)c2cccs2)CC1 (stereo not drawn),-23%,-20%,5%[46.1 µM],2%,1,-4
CCOc1ccccc1CNC(=O)c1ccc2c(c1)nc1n2CCCCC1,21%,-25%,/,5µM*,/,/
COc1cc(OC)cc(-c2nc(-c3cccc(C)c3)no2)c1,4%,i,?,12%[46.1 µM],/,/
CC1=C(C(=O)N2CCCCCC2)CC(CC(=O)NCc2cccc3ccccc23)C(=O)N1CCC1=CCCCC1 (stereo not drawn),-19%,-19%,/,/,/,/
COc1ccccc1-c1cncnc1NCCc1cnc[nH]1,-21%,-6%,/,/,/,/
Cc1sc2nc(C(C)C)nc(SCC(=O)NCc3ccco3)c2c1C,-20%,-17%,-22%,-1%,32*,45
Cc1ccc(SC[C@H](CC(C)C)N2CCN(C)CCC2=O)cc1,-2%,i,/,/,38*,84*
Cc1ccc(NC(=O)CNCc2ccccc2)c(Br)c1,-8%,-14%,6%[46.1 µM],/,16*,157*
Cc1cccc(/C(N)=N/OC(=O)c2ccoc2C)c1,-5%,1%,?,?,38*,68*
CC1(Cc2ccccc2OC(F)(F)F)C(=O)Nc2c(Cl)ccc(Cl)c21 (stereo not drawn),-5%,i,/,/,/,/
O=S(=O)(CCN(CCS(=O)(=O)C(F)(F)F)CC1CCCO1)C(F)(F)F (stereo not drawn),-11%,i,?,?,-1,-3
COc1cccc(-c2nn(-c3ccccc3)cc2CO)c1,-27%,?,?,15%,33*,60*
